Compound activity from PubChem BioAssay.
USP17 inh = human USP17-like deubiquitinase inhibition; purified USP17, Ub-rhodamine cleavage fluorescence, 3 h; actives 6.5% (n = 47,000); AID 1645855; inhibition, % at 50 µM
OTUD3 inh = inhibitors of human OTUD3 deubiquitinase | purified OTUD3, Ub-rhodamine fluorescence, 2 h | inhibition, % at 25 µM | actives 0.7% (n = 47,000)
USP30 inh = human USP30 deubiquitinase inhibition | Q70CQ3 | purified USP30, Ub-rhodamine cleavage fluorescence | inhibition, % at 25 µM | actives 5.3% (n = 47,000)
USP8 block = blocks human USP8 ubiquitin-rhodamine cleavage. purified USP8, Ub-rhodamine cleavage fluorescence, 30 min. actives 4.2% (n = 47,000). P40818. inhibition, % at 20 µM
USP28 block = inhibitors of human USP28 deubiquitinase; Q96RU2; purified USP28, Ub-rhodamine cleavage fluorescence, 30 min; inhibition, % at 25 µM; actives 3% (n = 47,000); AID 1645857
* hit, by the source's call. Hits are enriched below; roughly 13% of the tested compounds scored in any of these assays. Rule as the data show it: active = inhibition above about 30%; inactive = the rest.

COc1ccc(CCN2CCOc3nc4c(C)cccc4cc3C2)cc1OC was read as USP17 inh 3, OTUD3 inh 3, USP30 inh -16, USP8 block 13 and USP28 block 7.
Cc1ccccc1NC(=O)Cn1ccc2ccn(Cc3ccccc3)c2c1=O was read as USP17 inh -4, OTUD3 inh -17, USP30 inh -62, USP8 block 49* and USP28 block -24.
Screening O=S(=O)(NCCc1nc(-c2ccc(Cl)cc2)no1)c1ccc(F)cc1 returned USP17 inh 26, OTUD3 inh 27, USP30 inh 39*, USP8 block 24 and USP28 block 18.
`O=C(Nc1ccc2c(c1)OCO2)c1cncc(NS(=O)(=O)c2ccccc2)c1` gave USP17 inh 16, OTUD3 inh -3, USP30 inh -136, USP8 block 70* and USP28 block 0.
`COc1cc(/C=C2\Oc3cc(OCC=C(C)C)ccc3C2=O)cc(OC)c1OC` gave USP17 inh -40, OTUD3 inh -31, USP30 inh -168, USP8 block -3 and USP28 block -26.
`CCn1ccc(C(=O)N2CCc3[nH]nc(-c4ccc(F)cc4)c3C2)n1` gave USP17 inh -1, OTUD3 inh 2, USP30 inh 7, USP8 block -20 and USP28 block 12.
Screening Nc1nc(SCc2ccc([N+](=O)[O-])cc2)[nH]c(=O)c1NC(=O)c1ccco1 returned USP17 inh -27, OTUD3 inh -7, USP30 inh -34, USP8 block 39* and USP28 block -1.
Screening Cc1ccc(-n2cc(C(=O)N3CCCC3c3cnn(C)c3)nn2)cc1 (configuration not stated) returned USP17 inh 9, OTUD3 inh 15, USP30 inh 21, USP8 block -5 and USP28 block 20.
Screening O=C(Cn1c(=O)[nH]c2c(-c3ccccc3F)c[nH]c2c1=O)NC1CCCCC1 returned USP17 inh 12, OTUD3 inh 0, USP30 inh 7, USP8 block 34* and USP28 block 0.
Cc1ccc(Cn2c(=O)c(CCC(=O)NCC3CCCO3)nc3ccccc32)cc1 (configuration not stated) was read as USP17 inh 6, OTUD3 inh 9, USP30 inh -9, USP8 block 0 and USP28 block 3.
Screening Cc1nn(C)cc1C(C(=O)NC1CCCCC1)N(C(=O)CN1C(=O)c2ccccc2S1(=O)=O)c1ccc2c(c1)OCO2 (configuration not stated) returned USP17 inh 56*, OTUD3 inh 4 and USP8 block 16.
For CCCCN1CCS(=O)(=O)c2c(Cl)c(F)nc(Oc3ccc(OC)cc3)c21 the results were USP17 inh 25, OTUD3 inh 8, USP30 inh 4, USP8 block 50* and USP28 block 10.
For Cn1ccc(-c2nc3ccccc3[nH]2)n1 the results were USP17 inh 11, OTUD3 inh -2, USP30 inh 13, USP8 block 30* and USP28 block -4.
Cc1cc(F)ccc1NC(=O)Cc1nnc(-c2ccc3ncccc3c2)o1 was read as USP17 inh 15, OTUD3 inh 11, USP30 inh -20, USP8 block 47* and USP28 block 11.
Screening COc1ccc(C2c3c(C)nn(-c4ccccc4C)c3N=C3N(C(C)=O)c4ccccc4N32)cc1 (configuration not stated) returned USP17 inh -66, OTUD3 inh -28, USP30 inh -48, USP8 block -154 and USP28 block 0.
`COc1ccc(Nc2nc(NCc3ccccc3)c3nccnc3n2)cc1` gave USP17 inh -8, OTUD3 inh -14, USP30 inh -12, USP8 block 3 and USP28 block 37*.
Cn1cc(C(=O)NCc2ccc3c(c2)OCO3)c(S(=O)(=O)N2CCCCCC2)n1 was read as USP17 inh -7, OTUD3 inh 6, USP30 inh -7, USP8 block -232 and USP28 block 3.
Screening Cc1c(CN2CCOC(C)(C(=O)N(C)C)C2)[nH]c2ccc(F)cc12 (configuration not stated) returned USP17 inh -7, OTUD3 inh -10, USP30 inh -20, USP8 block -1 and USP28 block -14.
